VACV mCherry inh – vaccinia inhibition (mCherry reporter) | AID 720579 | 310,000 tested, 0.63% active | Vaccinia virus mCherry reporter infection, fluorescence | Potency, µM (highest dose often 36.5 µM), for the others: at the top dose activity change, negative = inhibition, hits mostly inhibitors; calls by dose curve; tested in A549 cells; further: potency means the concentration at half of the fitted maximal effect; on the % scale 0 is the no-effect control and ±100 the full control effect; nearly all actives have a fitted effect of over 35% in size
MARV entry inh – blocks Marburg virus binding to or entry into cells; 300,000 tested, 1.8% active; AID 540276; Marburg virus pseudotyped entry inhibition, cell reporter; Potency, µM (series often up to 37.8 µM), for inactives: at the highest dose activity change, negative = inhibition, usual class: inhibitors; calls by dose curve; tested in HEK293 cells; further: potency means the concentration at half of the fitted maximal effect; on the % scale 0 is the no-effect control and ±100 the full control effect
VACV Venus inh – vaccinia inhibition (Venus reporter); Vaccinia virus Venus reporter expression, fluorescence; Potency, µM (top dose mostly 36.5 µM), for the others: at the highest dose activity change, negative = inhibition, hits mostly inhibitors; 330,000 tested, 0.46% active; AID 720580; calls by dose curve; tested in A549 cells; further: potency means the concentration at half of the fitted maximal effect; on the % scale 0 is the no-effect control and ±100 the full control effect; nearly all actives have a fitted effect of over 30% in size
Cycloheximide cs – affects cycloheximide protein synthesis inhibition readout, counter-screen; cell reporter, cycloheximide protein synthesis inhibition counterscreen; 300,000 tested, 12% active; max response, %; AID 2314; in the data active means max response mostly above about 13%, no sharp cut-off; inactive means mostly below about 14%; further: read at 38.3 µM for the half of the compounds with a filed dose; 0% is about no effect
LASV entry inh – blocks Lassa virus binding to or entry into cells; Potency, µM (doses to about 37.9 µM), for the others: at the highest dose activity change, negative = inhibition, actives largely listed as inhibitors; Lassa virus pseudotype entry inhibition, cell reporter; 300,000 tested, 1.2% active; calls by dose curve; tested in HEK293 cells; further: potency means the concentration at half of the fitted maximal effect; on the % scale 0 is the no-effect control and ±100 the full control effect; nearly all actives have a fitted effect of over 50% in size
Shiga inhibitor – inhibitors of Shiga toxin in Vero cells. AID 2315. inhibition, % at 38.7 µM. Vero cells, Shiga toxin protein synthesis inhibition reporter. 290,000 tested, 9.2% active; in the data active means inhibition mostly above about 28%, no sharp cut-off; inactive means mostly below about 43%; further: 0% is about no effect
Active calls of the source: *; i = inactive; u = inconclusive; x = no result shown; [ ] = dose if it differs, or a comment. Many of the other results were omitted from the sample, so hits are more common in it than they were.

SMILES	VACV mCherry inh	MARV entry inh	VACV Venus inh	Cycloheximide cs	LASV entry inh	Shiga inhibitor
CCCCc1ccc(NC(=O)Nc2cnccn2)cc1	x	x	x	23*	x	50*
Cc1ccnc(NC(=O)c2cc3ccccc3o2)c1	i	1.1µM*	-4%	x	u	x
Cc1c(/C=C/C(=O)c2ccc(O)cc2)cnn1C	-22%	-15%	-29%	19*	1%	49*
CCCCN(CCCC)S(=O)(=O)c1ccc(C(=O)Nc2sc3c(c2C(N)=O)CCN(CC)C3)cc1	-14%	x	-13%	x	-3%[46.1 µM]	x
CC[C@@H](C)CN1C(=O)N[C@@H](c2ccccc2)C(C(=O)OC)=C1C	x	-20%[14.2 µM]	x	x	x	x
Nc1nn(-c2cccc(F)n2)cc1-c1ccccc1	-7%	u	-5%	40*	u	107*
CC1(C(=O)Nc2ccc3c(c2)OCCO3)CCN1C(=O)Cc1ccc(-c2ccccc2)cc1 (configuration not stated)	25%	x	-10%	x	x	x
Cc1ccc(S(=O)(=O)N2CCCC2c2cccnc2)cc1 (configuration not stated)	-14%	u	-9%	5	29%	-3
CCc1nnc(NC(=O)COc2ccccc2[N+](=O)[O-])s1	x	x	x	10*	x	18
COc1ccc(NC(=O)c2ccc3snnc3c2)cc1	x	6%[46.1 µM]	-22%	46*	-17%	64*
CC(=O)c1ccc(NC(=O)c2cc(CC(C)C)nc3ccccc23)cc1	x	x	x	48*	x	82*
Oc1ccc(Br)cc1-c1cc(-c2ccc(Cl)cc2)n[nH]1	x	-22%	u	22*	-5%	93*
COc1ccccc1Cn1c(C(C)C)nc2ccccc21	x	x	x	-3	x	-11
Cc1ccccc1N1CCN(C(=O)CN2C(=O)c3ccccc3C2=O)CC1	i	27%	-12%	38*	19%	198*
O=C(Nc1ccc2c(c1)OCCO2)N1CCOCC1	i	-4%[46.1 µM]	-11%	25	u	54
O=C(/C(N=Nc1cccc(C(F)(F)F)c1)=C(/O)c1cccs1)C(F)(F)F	-21%	u	u	35*	u	66*
CSc1cccc(NC(=O)CSc2nc3ccccc3o2)c1	-2%	18%	-19%	40*	-2%	63*
CCS(=O)(=O)N1Cc2ccccc2CC1C(=O)Nc1ccc(F)c(F)c1F (configuration not stated)	x	x	x	25*	x	44
CN(C)C(=O)C(OC(=O)c1ccc2ccccc2n1)c1ccccc1 (configuration not stated)	-14%	5%[46.1 µM]	0%	-1	-3%[46.1 µM]	-3
CCC(C)NC(=O)CN1C(=O)c2cccnc2Sc2ccccc21 (configuration not stated)	-8%	x	-11%	x	-6%[46.1 µM]	x
Cc1ccc(-c2noc(CCC(=O)Nc3cccc(C#N)c3)n2)cc1	x	-6%	u	34*	-20%	34*
CC(C)C[C@@H]1NC(=O)[C@@H]2CSCCS(=O)(=O)N2C1=O	x	x	x	x	9%[46.1 µM]	x
C=CCn1c(C)cc(C(=O)CN2NS(=O)(=O)c3ccccc3C2=O)c1C	-17%	x	-18%	33*	x	87*
CS(=O)(=O)N(CC(=O)Nc1ccc(S(=O)(=O)N2CCCC2)cc1)c1cccc(F)c1	x	x	x	-1	x	-12
O=C(COc1ccc(Br)cc1)N1CCc2ccccc21	-12%	u	-14%	27*	u	111*
SMILES	VACV mCherry inh	MARV entry inh	VACV Venus inh	Cycloheximide cs	LASV entry inh	Shiga inhibitor
Cc1cc(C(=O)CSc2ncccn2)c(C)n1-c1cccc(F)c1	-8%	u	-2%	86*	u	100*
COc1ccccc1-c1ccc2c(c1)C(C)(Cc1cccc(F)c1)C(=O)N2 (configuration not stated)	0%	x	-15%	x	x	x
O=C(Nc1cccc2ccccc12)/C(Cl)=C/c1ccccc1	x	-15%	-9%	42*	1%	82*
O=C(O)C1CC(c2ccccc2)=NO1 (configuration not stated)	-6%	-6%	-4%	-1	6%	-7
CN(C)CCNC(=O)c1ccc2c(c1)N(Cc1ccccc1)C(=O)c1ccccc1S2(=O)=O	-16%	u	-19%	x	-7%[46.1 µM]	x
COc1cc(/C=N/NC(=O)c2cc(-c3ccccc3OC(C)C)nc3ccccc23)ccc1O	13µM*	4.6µM*	8%	17	5.8µM*	19
O=C(O)CCC(NC(=O)c1cncc(O)c1)C(=O)O (configuration not stated)	x	18%	x	-6	-3%	-20
O=C(NCc1ccco1)c1ccc2c(c1)N(Cc1ccccc1F)C(=O)c1ccccc1S2=O (configuration not stated)	-18%	-3%[46.1 µM]	-17%	x	-10%[46.1 µM]	x
CCNc1oc(/C=C/c2ccc(OCC)cc2)nc1C#N	x	x	x	16*	x	38*
Cc1ccccc1Nc1nc(-c2sc(NC(=O)c3ccccc3)nc2C)cs1	x	5%	x	12	x	50*
O=C(OCCN1CCOCC1)c1ccc2c(c1)OCCO2	-18%	11%	-4%	53*	u	75*
CC(C)(C)c1cc(CCC(=O)NCC2CCCO2)cc(C(C)(C)C)c1O (configuration not stated)	4µM*	8%[46.1 µM]	-20%	-3	30%[46.1 µM]	-11
FC(F)Sc1ccc(Nc2ncnc3nc[nH]c23)cc1	u	-7%	u	36*	59%[14.3 µM]	11*
O=C(Cc1ccccc1)Nc1ccc(NC(=S)NC(=O)c2ccccc2)cc1	-12%	15%	-22%	-3	-12%	20
CC(C)c1ccc(NC(=S)NCc2cccs2)cc1	x	9%	x	21	u	31
Cc1noc(NC(=O)c2cccc(C(F)(F)F)c2)c1Cl	-9%	-23%[46.1 µM]	-7%	1	-20%	-17
COc1cc(OC)cc(C(=O)NC(=S)NNC(=O)[C@H]2C[C@@H]2c2ccccc2)c1	-19%	-16%[46.1 µM]	-6%	-1	3.2µM*	9
Cc1ccc(N(C(=O)c2ccc3c(c2)OCO3)C2C=CS(=O)(=O)C2)cc1 (configuration not stated)	i	-1%	-18%	3	0%	-7
CC(=O)c1ccc(NC(=O)NC2CCCc3ccccc32)cc1 (configuration not stated)	x	x	x	1	x	4
Cc1cccc(-n2c(=O)c3c(c4cc(C)ccc4n3C)n(CC(=O)Nc3ccccc3C(F)(F)F)c2=O)c1	2%	6%[46.1 µM]	0%	x	-5%[46.1 µM]	x
COc1ccc(Nc2nc(N)nc(COc3ccc(OC)cc3)n2)cc1	i	-14%	-11%	-2	-9%	1
Cc1c(C(=O)OC/C(O)=C(\C#N)c2nc3ccccc3[nH]2)oc2ccc(Br)cc12	-19%	-5%[46.1 µM]	3%	-3	11%	-7
COC(=O)c1ccc(NC(=O)Nc2ccc(F)cc2)cc1	x	0%	u	26*	2%	107*

Screening results: PubChem, National Center for Advancing Translational Sciences (NCATS)
